# TDP1 cell CPT = DT40-hTDP1 cell growth loss with CPT | 420,000 compounds, 12% hits | chicken DT40 Tdp1-/-;hTDP1 cells + 20 nM CPT, ATP luminescence, 48 h | Potency, µM (series often up to 46.2 µM), usual class: inhibitors; note: nearly all actives have a fitted effect of over 55% in size
#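 Chicken DT40 Tdp1-/- cells stably complemented with human TDP1 were seeded at 400 cells/well in medium containing 20 nM camptothecin, exposed to pin-transferred compounds, and grown at 37 °C for at least 48 hr. Viability was read as ATP luminescence.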
# HT1080 IDH1KD tx = toxicity to HT-1080 IDH1 knockdown cells (counter line); Potency, µM (top dose mostly 46.1 µM), actives largely listed as cytotoxic; AID 686971; HT-1080 IDH1 knockdown viability, ATP luminescence, 48 h; 360,000 compounds, 2% hits
#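 HT-1080-IDH1KD cells (IDH1 knocked down), 750/well in RPMI with 5% FBS, treated with compound 48 h at 37 degrees C. Viability by CellTiter-Glo luminescence, normalised to DMSO and no-cell wells; concentration-response curves classed.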
# DT40 TDP1 no CPT = qHTS for Inhibitors of human tyrosyl-DNA phosphodiesterase 1 (TDP1): qHTS in cells in absence of CPT; 420,000 compounds, 15% hits; AID 686978, 2013; DT40 Tdp1-/- hTDP1 cells, no CPT, ATP luminescence, 48 h; Potency, µM (doses to about 46.2 µM), most hits filed as inhibitors; note: nearly all actives have a fitted effect of over 55% in size
#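 Cells were dispensed at 400 per well, compounds added by pin tool, plates incubated ≥48 hr at 37 °C, then CellTiter-Glo added for 30 min at room temperature before luminescence reading. Line: DT40 Tdp1-/- complemented with hTDP1; camptothecin omitted.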
# uPA generation = inhibitors of cell surface uPA generation; cell surface uPA generation assay, qHTS; Potency, µM (top dose mostly 38.3 µM), most hits filed as inhibitors; AID 540303; 330,000 compounds, 0.31% hits; active = well fitted inhibition curve with a large enough effect; inconclusive = small, poorly fitted or top-dose-only effect; inactive = no such curve, though single readings can be large or run the other way; tested in mouse RAW 264.7 cells; note: nearly all actives have a fitted effect of over 55% in size
# HT1080-NT tox = kills 2HG-producing HT-1080-NT fibrosarcoma cells | AID 686970 | HT-1080-NT fibrosarcoma viability, CellTiter-Glo ATP luminescence, 48 h | Potency, µM (titrated, usually from 46.1 µM), actives largely listed as cytotoxic | 360,000 compounds, 1.6% hits;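 note: NT is the 2HG producing partner of a matched IDH1 knockdown line; nearly all actives have a fitted effect of over 55% in size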
#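 Viability by CellTiter-Glo luminescence after 48 h compound exposure at 37C of HT-1080-NT cells (750/well, RPMI, 5% FBS). % activity scaled between DMSO wells and medium-only wells, then curve-fitted and categorized by curve class.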
# IL1B secr inh = inflammasome signaling inhibition, IL-1 beta readout. activity change, % at 57.5 µM. THP-1 LPS/ATP IL-1B secretion, AlphaLISA, 16 h; stronger effect = lower value. 360,000 compounds, 4.7% hits; in the data active = activity change below about -50%; inconclusive = mostly about -30% to -49%
#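 Secreted IL-1B measured by AlphaLISA bead assay after 16 h compound exposure of THP-1 cells; compounds (final up to 57.5 uM) added 1 h before LPS (250 ng/mL) and ATP (1.25 mM) stimulation; lower signal means less secretion.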
# A number is an active result; . = inactive; ? = inconclusive; / = no result given; [ ] = another dose, or the depositor's remark. Compounds with a hit are over-represented: about 19% of the library has one in this group of screens. Unless noted, calls come from the whole dose curve; as a rule, active = well fitted curve in the direction sought with a large enough effect; inconclusive = small, poorly fitted or top-dose-only effect, or another doubt; inactive = no such curve, though single readings can be large; an effect the other way counts as inactive or inconclusive.
SMILES,TDP1 cell CPT,HT1080 IDH1KD tx,DT40 TDP1 no CPT,uPA generation,HT1080-NT tox,IL1B secr inh
CC(=O)NS(=O)(=O)c1ccc(NC(=O)C(Sc2ccccc2)c2ccccc2)cc1 (stereo not given),.,.,.,.,.,.
COc1ccc(-c2ccc3c(c2)S(=O)(=O)c2cccc(C(=O)N4CCN(c5c(Cl)cncc5Cl)CC4)c2C3=O)cc1OC,5.8µM,.,5.2µM,.,.,.
O=C(CC(c1ccccc1)c1ccccc1)Nc1ccc(C(=O)O)cc1,.,.,.,.,.,.
COc1ccc(O)c(-c2cc(-c3ccccc3[N+](=O)[O-])[nH]n2)c1,.,.,?,.,.,.
COc1cc2c(cc1OC)CN(c1ccc(C(F)(F)F)cn1)CC2,?,?,16µM,.,?,-90
COc1cc(OC)c2cc(C(=O)N[C@@H](Cc3ccccc3)C(=O)O)n(C)c2c1,.,.,.,.,.,.
c1ccc(-c2ccc(N3CC[C@@]4(CCCNC4)C3)cc2)cc1,18µM,/,21µM,/,/,/
CCOc1ccc(Nc2ncnc3c2nc2n3CCCCC2)cc1,?,/,21µM,/,/,/
CC(C)c1ccc(/C=C/C2=NNC(=O)CC2)cc1,18.4µM,.,11.6µM,.,?,.
CCN(CC(=O)Nc1c(F)cccc1F)C(=O)c1ccc(S(=O)(=O)N(CC)c2ccccc2)cc1,?,.,?,.,.,.
COc1ccccc1C1NC(=O)NC(C)=C1C(=O)OCC1CCCCC1 (stereo not given),.,.,?,/,.,.
Cc1ccc(N=Cc2cccc(O)c2O)c(C)c1,20µM,/,?,/,/,/
COc1ccc(OC)c(S(=O)(=O)N2CCCC(C(=O)N3CCCCCC3)C2)c1 (stereo not given),.,.,.,.,.,.
O=C1NC(c2ccc(Br)cc2)=N/C1=C/c1ccco1,7.3µM,.,?,.,.,.
CCOc1ccc(/C=C2/Sc3ccc(C(=O)N4CCOCC4)cc3N(C)C2=O)cc1OC,?,?,16.4µM,.,.,-62.0
CN1CCCC(C)(C(=O)Nc2ccc(-n3cccc3)cc2)C1 (stereo not given),.,.,.,/,.,.
NC(=O)CC(NC(=O)c1ccc(Br)cc1)c1ccc(N2CCCCCC2)c([N+](=O)[O-])c1 (stereo not given),16.4µM,.,16.4µM,?,.,.
C=CCSc1nc2sc3c(c2c(=O)n1-c1ccccc1)CCN(C)C3,?,.,.,.,.,.
COCCn1c(C)cc(C(=O)CSc2cc(C)c3ccc(OC)cc3n2)c1C,?,.,16µM,.,.,.
COc1ccc(C(=O)NC2=C(C#N)CCC2)cc1OC,.,.,.,.,.,.
BrC(=C\c1ccccc1)/C=N/Nc1ccc2nncn2n1,?,?,?,.,.,-86
Cc1ccccc1C(c1ncccc1C)N(C)C(=O)C1CCN(CCOc2ccc(Cl)cc2Cl)CC1 (stereo not given),?,23.1µM,?,/,?,?
Nc1cc2c(cc1Br)-c1ccc(F)cc1C2O (stereo not given),.,.,.,.,.,.
Cc1cc(C(C)(C)C)oc1C(=O)N(CC(=O)NC1CCCC1)Cc1ccccc1,14.6µM,.,13µM,.,.,.
COc1ccc(C2CC(c3ccccc3)=NN2C(=O)COC(=O)c2cccc(N)c2)cc1 (stereo not given),?,.,?,.,?,.
COc1ccc(N(CC(=O)NC2CC3CCC2C3)S(=O)(=O)c2ccc(C)cc2)cc1Cl (stereo not given),?,.,23.1µM,/,.,.
Cc1ccc(-c2nnc(Nc3ccccc3)c3ccccc23)cc1S(=O)(=O)N1CCOCC1,.,/,?,/,/,/
